HNF4A DNA FP: change in binding of human HNF4 alpha to DNA. P41235. HNF4a-FITC DNA binding, fluorescence polarization, 1 h. activity change, % at 10 µM. actives 0.3% (n = 360,000). AID 1224865; in the data active = activity change above about 30%, passing the limit was not always enough
TPT1 inhibitor: blocks Candida albicans tRNA 2'-phosphotransferase; recombinant caTPT1, FP RNA substrate dephosphorylation; inhibition, % at 5 µM; actives 0.81% (n = 300,000);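 active = inhibition above the mean of all tested compounds plus 3 SD, set per screening campaign, cut at about 24% in these data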
Rpn11 inh: Rpn11 (human) deubiquitinase inhibition; O00487; human 26S proteasome, Ub4-pepOG fluorescence polarization; 20S core pre-blocked with epoxomicin; inhibition, % at 20 µM; actives 0.59% (n = 360,000); AID 588493;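 active = inhibition at 20 µM, scaled to each plate's controls, above about 33%, limit read from the data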
Target sequence (O00487 whole entry, looked up): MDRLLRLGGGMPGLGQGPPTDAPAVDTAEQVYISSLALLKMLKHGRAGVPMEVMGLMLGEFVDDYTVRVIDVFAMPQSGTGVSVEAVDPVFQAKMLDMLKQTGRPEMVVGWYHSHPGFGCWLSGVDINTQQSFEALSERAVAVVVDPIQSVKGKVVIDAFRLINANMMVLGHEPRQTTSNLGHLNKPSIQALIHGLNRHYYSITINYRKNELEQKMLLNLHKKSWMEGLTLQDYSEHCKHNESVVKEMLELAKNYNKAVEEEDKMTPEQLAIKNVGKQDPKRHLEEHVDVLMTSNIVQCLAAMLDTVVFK
Myeloid diff 2: compounds promoting myeloid differentiation; ER-HoxA9 myeloid progenitors, lysozyme-GFP differentiation, flow cytometry; calls only at 10 µM; actives 1% (n = 360,000); AID 624256;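 active = normalized GFP-positive differentiation at or above the plate's own cutoff, the solvent-only control mean plus 3 SD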;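 also: cells exposed to compound for four days before flow analysis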
Myeloid diff CP1: compounds promoting myeloid differentiation; shares compounds with Myeloid diff 2; ER-HoxA9 myeloid progenitors, GFP/Mac1 double-positive flow; calls only; actives 2% (n = 2,300); AID 651706;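 active = share of green or green-and-red cells above 9 and 9% in run 1 or 4 and 3% in run 2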
GFP autofluor: flagged as fluorescent in myeloid differentiation counter-screen; shares compounds with Myeloid diff 2; ER-HoxA9 myeloid progenitors, no estrogen, GFP autofluorescence flow cytometry; vehicle wells 0%, positive control 100%; fluorescence response, % (no concentration beside the values); actives 7.4% (n = 2,300);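 active = over 5% cells positive for green fluorescent reporter, or over 2% positive for both it and APC stain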
Of the large screens only hits and unclear results are named; the others gave an inactive call (follow-up assays come after a bar, where shown). Hits are enriched below; roughly 2.1% of the tested compounds scored in any of these assays.

COc1ccc(-c2noc(CCC(=O)N3CCN(c4ccc(Cl)cc4)CC3)n2)cc1	none (no result: TPT1 inhibitor)
O=C(NC(=S)Nc1ccc(Cc2ccncc2)cc1)c1ccc(F)cc1	none
O=C(NCc1ccccc1)C(C(=O)c1ccc(F)cc1)n1ccccc1=O (stereo not given)	none | Myeloid diff CP1 inactive | GFP autofluor inactive
O=c1oc2c3c4c(cc2c(C(F)(F)F)c1CCN1CCOCC1)CCCN4CCC3	Myeloid diff 2 active (not shown: Rpn11 inh) | Myeloid diff CP1 inactive | GFP autofluor inactive
CC(=O)Cc1cc(=O)c2c(C)cc(O)c(C3OC(CO)C(O)C(O)C3O)c2o1 (stereo not given)	none | Myeloid diff CP1 inactive | GFP autofluor inactive
Cc1ccc(NC(=O)COC(=O)CN2C(=O)NC3(CCCC3)C2=O)cc1F	none (no result: TPT1 inhibitor) | Myeloid diff CP1 inactive | GFP autofluor inactive
COc1ccc(Cl)cc1NC(=O)C1CSC(c2ccncc2)=N1 (stereo not given)	Myeloid diff 2 active | Myeloid diff CP1 inactive | GFP autofluor inactive
CC(C)Cn1c(CN2CCN(c3ccccc3F)CC2)nc2c1c(=O)[nH]c(=O)n2C	none
CC(C)COC(=O)c1ccc2c(c1O)C(=O)c1ccccc1C2=O	none | Myeloid diff CP1 inactive | GFP autofluor 6.1
O=C1C2C(C(=O)N1CC1CCCO1)C1C=CC2C12CC2 (stereo not given)	none (no result: Myeloid diff 2) | Myeloid diff CP1 inactive | GFP autofluor inactive
O=C(O)CCC1(C(=O)O)OCCc2ccccc21 (stereo not given)	none | Myeloid diff CP1 inactive | GFP autofluor inactive
Cc1cccn2cc(COc3ccc(-c4ccccc4)cc3)nc12	Myeloid diff 2 active (no result: TPT1 inhibitor) | Myeloid diff CP1 active | GFP autofluor inactive
Oc1[nH]c2ccccc2c1C=Nc1ccccc1	none | Myeloid diff CP1 inactive | GFP autofluor inactive
COc1ccc(C2=Nc3ccccc3N(C(=O)c3ccc(C(F)(F)F)cc3)C2C(=O)Nc2c(C)cccc2C)cc1 (stereo not given)	none (no result: TPT1 inhibitor, Rpn11 inh) | Myeloid diff CP1 inactive | GFP autofluor inactive
CSCC[C@H](NC(=O)C1CCN(S(=O)(=O)c2ccc(C)cc2)CC1)C(=O)NCc1ccco1	Myeloid diff 2 active | Myeloid diff CP1 inactive | GFP autofluor inactive
Cc1ccsc1CN(C)CC(=O)NCC(=O)Nc1ccc(F)c(F)c1F	Myeloid diff 2 active (not shown: TPT1 inhibitor, Rpn11 inh) | Myeloid diff CP1 inactive | GFP autofluor inactive
CC(C)c1ccc(S(=O)(=O)N2CCN(C(=O)Cc3ccsc3)CC2)cc1	none
COCCn1c(SCC(=O)N(C)c2ccccc2)nc2c([nH]c3ccccc32)c1=O	none
CC1(C)CC(=O)C/C(=N/NC(=O)c2ccc(-c3ccccc3)cc2)C1	Myeloid diff 2 active | Myeloid diff CP1 inactive | GFP autofluor 5.2
Cc1ccc(OCc2nnc(SCc3nc4ccccc4[nH]3)n2Cc2ccco2)cc1	Myeloid diff 2 active | Myeloid diff CP1 active | GFP autofluor inactive
CN(C)CCCNC(=O)C[C@H]1C[C@H](C(=O)N2CCCCC2)[C@@]2(CCc3ccccc3)c3[nH]c4cc(-c5ccco5)ccc4c3CCN2C1=O	none (no result: TPT1 inhibitor)
COc1cccc(C2CC(c3ccccc3)=NN2S(=O)(=O)c2ccc(C)cc2)c1OC (stereo not given)	Myeloid diff 2 active (not shown: Rpn11 inh) | Myeloid diff CP1 inactive | GFP autofluor 93
COC(=O)c1ccc(CN2CCCC(CCC(=O)NCc3ccc(C)o3)C2)cc1 (stereo not given)	none
Cc1ccc(C(=O)N[C@H](C(=O)Nc2cc(Cl)cc(Cl)c2)C(C)C)cc1	none
Nc1ccccc1C(O)(Cc1ccccc1)c1ccccc1 (stereo not given)	none
OCCCNc1cc(-c2ccnc(Nc3cccc(Cl)c3)n2)ccn1	none | Myeloid diff CP1 inactive | GFP autofluor inactive
CCc1cc(C(=O)c2ccccc2OC)c(N)s1	none | Myeloid diff CP1 inactive | GFP autofluor inactive
O=C(CCC(=O)N1CCN(S(=O)(=O)c2ccccc2Cl)CC1)c1ccccc1	none (no result: TPT1 inhibitor)
CC(C)C(=O)Nc1cccc(S(=O)(=O)c2cccc(NC(=O)C(C)C)c2)c1	none | Myeloid diff CP1 inactive | GFP autofluor inactive
COc1ccccc1C(=O)Nc1ccnn1C1CCN(Cc2ccc3nonc3c2)CC1	Myeloid diff 2 inconclusive
COc1ccc(-c2ccc3oc(-c4ccc(OC)cc4)c(C#CCO)c3c2)cc1	Myeloid diff 2 active | Myeloid diff CP1 inactive | GFP autofluor inactive
NC(=O)C1CCCN(CC(=O)Nc2ccccc2C(=O)NC2CC2)C1 (stereo not given)	none (no result: TPT1 inhibitor)
CCN(CC)CCN(C(=O)c1ccc(N2C(=O)CCC2=O)cc1)c1nc2cc3c(cc2s1)OCCO3	Myeloid diff 2 active | Myeloid diff CP1 inactive | GFP autofluor inactive
COC(=O)[C@@]1(Cc2ccc(F)cc2)[C@H]2C(CC(=O)C(=O)N3CCCC3)C(=O)C[C@H]2CN1C(=O)c1ccccc1 (stereo not given in full)	none (no result: TPT1 inhibitor, Rpn11 inh)
Cc1cc(NC(=O)COc2ccc3ccccc3c2Br)no1	none (no result: TPT1 inhibitor)
Cc1cc(-c2ccc(C(C)C)c(S(=O)(=O)N3CCN(c4ccccn4)CC3)c2)on1	Myeloid diff 2 inconclusive
COc1ccccc1C(=O)NC(CCSC)C(=O)OC(C)C(=O)NC1CC1 (stereo not given)	none
CC(C)[C@H](NC(=O)[C@@H]1Cc2ccccc2CN1)C(=O)Nc1ccc2c(c1)OCO2	none
O=C(NCc1ccccc1)C1(c2cccc(F)c2)CCCC1	none
CCCCNC(=O)c1cc(-c2ccccc2)sc1N	none (no result: TPT1 inhibitor, Rpn11 inh)
O=C(O)C1Cc2ccccc2-c2ccccc2C1	none
CN(Cc1ccc(Cl)s1)C(=O)CN1C(=O)N(C)C2(CCCCC2)C1=O	none (no result: TPT1 inhibitor)
CCOC(=O)C1=C(C)N=c2s/c(=C\c3cccc(OCC(=O)O)c3)c(=O)n2C1c1ccccc1 (stereo not given)	none (no result: TPT1 inhibitor)
c1cnc(N2CCN(c3nc4ccccc4n4cnnc34)CC2)nc1	none | Myeloid diff CP1 inactive | GFP autofluor inactive
CNc1ccc(C(O)(C(F)(F)F)C(F)(F)F)cc1C(O)(C(F)(F)F)C(F)(F)F	Myeloid diff 2 active | Myeloid diff CP1 inactive | GFP autofluor inactive
O=C(COC(=O)c1ccc(S(=O)(=O)N2CCCCC2)cc1)NC1CCCCC1	none (no result: TPT1 inhibitor)
O=C(O)c1ccccc1Nc1ccc([N+](=O)[O-])cc1	none | Myeloid diff CP1 active | GFP autofluor inactive
CC/C(C)=N/Nc1ccc(S(=O)(=O)N2CCCC2)cc1[N+](=O)[O-]	Myeloid diff 2 active | Myeloid diff CP1 inactive | GFP autofluor inactive
CC(=O)N1CCc2c(sc(NC(=O)c3ccc([N+](=O)[O-])o3)c2C#N)C1	Myeloid diff 2 active (no result: TPT1 inhibitor) | Myeloid diff CP1 inactive | GFP autofluor inactive
CCOC(=O)C1C(=O)NC(SCC(=O)OC)=C(C#N)C1c1ccccc1OCC (stereo not given)	none
Cc1ccc(S(=O)(=O)Nc2ccc(S(=O)(=O)Nc3ncccn3)cc2)cc1	none | Myeloid diff CP1 inactive | GFP autofluor inactive
COc1cc(NC(=O)CCc2nc(-c3cccs3)no2)cc(OC)c1OC	none
O=C(CCc1ccccc1)NC1(Cc2ccccc2)CCN(CCCc2ccccc2)C1=O (stereo not given)	none (no result: TPT1 inhibitor)

High-throughput results as filed in PubChem.
